The source made the active and inactive calls. The calls were made as follows: active = hit-call score of the fitted dose curve at least 0.9, where 1 is the maximum; inactive = score below 0.9.
Each compound was assayed against Cytochrome P450 2C19 (Homo sapiens) (UniProt P33261) (assay: ERF_FR_ADME_hCYP2C19_CEC: Eurofins (ERF) CYP450-related Enzyme Activity (ADME) Assay for CYP2C19 Inhibition Assay, CEC Subtrate).
Chain of Cytochrome P450 2C19 (Homo sapiens) (P33261 whole entry, looked up): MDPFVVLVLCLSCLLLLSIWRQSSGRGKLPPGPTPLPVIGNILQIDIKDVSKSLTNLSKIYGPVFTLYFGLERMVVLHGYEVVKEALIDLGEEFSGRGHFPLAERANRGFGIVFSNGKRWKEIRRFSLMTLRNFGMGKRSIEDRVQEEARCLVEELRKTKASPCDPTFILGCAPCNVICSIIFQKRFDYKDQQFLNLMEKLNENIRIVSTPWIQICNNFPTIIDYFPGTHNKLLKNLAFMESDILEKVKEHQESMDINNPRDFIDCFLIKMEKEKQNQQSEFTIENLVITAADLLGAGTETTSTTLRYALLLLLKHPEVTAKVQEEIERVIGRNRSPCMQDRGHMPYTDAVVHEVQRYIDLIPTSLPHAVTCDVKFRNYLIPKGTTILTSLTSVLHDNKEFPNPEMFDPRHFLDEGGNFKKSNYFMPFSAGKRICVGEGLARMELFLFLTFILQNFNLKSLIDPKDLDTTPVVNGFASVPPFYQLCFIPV
Method: ERF_FR_ADME_hCYP2C19_CEC is a biochemical, single-readout assay that uses extracted gene-proteins in a cell-free assay. Measurements were taken 0.83 hour after chemical dosing in a 96-well plate. See CYP2C19 inhibition (recombinant, CEC substrate).ERF_FR_ADME_hCYP2C19_CEC is an assay component calculated from the ERF_FR_ADME_hCYP2C19_CEC assay. It is designed to measure enzyme activity using a type of enzyme reporter as detected by fluorescence intensity of HFC with fluorimetry technology.Data from the assay component ERF_FR_ADME_hCYP2C19_CEC was analyzed at the assay endpoint, ERF_FR_ADME_hCYP2C19_CEC, in the positive analysis fitting direction relative to acetonitrile as the negative control and baseline of activity. Using a type of enzyme reporter, loss-of-signal activity can be used to understand changes in enzymatic activity as they relate to gene CYP2C19. To generalize the intended target to other relatable targets, this assay endpoint is annotated to the cyp intended target family, where the subfamily is steroidogenesis-related.
Assay is performed with 1 compound concentration(s) and each concentration tested using 2 replicate
In the case of `O=C(/C=C/c1ccc(O)cc1)CC(=O)/C=C/c1ccc(O)cc1`, the AC50 is reported as 1470 nM (active).
